From PubChem BioAssay come the findings set out here.

Unmarked numbers belong to inactive results. For part of these data: Results with a measured potency or affinity are listed apart. Active and inactive are the calls of the source. Unless noted, how the calls were made is not given here.

The nature of experiment [1]: antimalarial activity against Dd2 strain (AID 2302;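 active means growth inhibition above 50% at the single 2 µM test dose, taken to imply half-maximal potency below 2 µM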;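 further: 0% = DMSO untreated growth and 100% = chloroquine plus artemisinin killed control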). The conditions noted are these: P. falciparum Dd2 in RBCs, LDH growth readout, 72 h; at 2 µM; hits give high values.
The nature of experiment [2]: HepG2 cytotoxicity, primary screen, cytotoxicity control for P. falciparum antimalarial project, cell-based, ATP luminescence (AID 2303;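 active means inhibition above 50%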;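 further: 0% = DMSO wells and 100% = digitonin-killed cells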). Conditions: HepG2 viability, 24-48 h, at 10 µM, hits give high values.
Experiment [3] has as its target L-lactate dehydrogenase (Plasmodium falciparum (isolate CDC / Honduras)) (UniProt Q27743). Description: PfLDH activity inhibition – cell lysate, 3D7 strain, counter-screen for P. falciparum growth inhibition project (AID 2304).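 Further: 0% = vehicle and 100% = reference inhibitor.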 Conditions: P. falciparum 3D7 crude extract, LDH APAD/NBT absorbance; at 2 µM; hits give high values.
Experiment [4] is described as follows: inhibition of 3D7 malaria parasite growth – strain 3D7 (AID 2306).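 Further: 0% = DMSO wells and 100% = chloroquine plus artemisinin control wells.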 The conditions noted are these: P. falciparum 3D7 erythrocytic growth, LDH absorbance, 72 h; at 2 µM; hits give high values.
In experiment [5] the target is Calcium-dependent protein kinase 1 (Plasmodium falciparum (isolate 3D7)) (UniProt P62344). Description: PfCDPK1 kinase inhibitors, biochemical, TCAMS library (AID 1159585; cut-off not given, nearly all actives have IC50 up to about 0.98 µM;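 further: inhibitors leave more ATP so luminescence rises with inhibition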). The conditions noted are these: recombinant PfCDPK1, Kinase-Glo ATP depletion luminescence.
Experiment [6] addresses Plasmodium falciparum protein kinase 6 (PK6, PF3D7_1337100) (UniProt Q8IDW1). Briefly: PfPK6 kinase inhibitors, biochemical, TCAMS library (AID 1159586). The conditions noted are these: recombinant PfPK6, Kinase-Glo ATP depletion luminescence.
Experiment [7] addresses Protein kinase 7 (PK7), Plasmodium falciparum 3D7 (PF3D7_0213400) (UniProt Q7YTF7). Briefly: inhibition of Plasmodium PK7 catalytic activity – biochemical, TCAMS antimalarial set, Kinase-Glo luminescence (AID 1159587). Conditions: recombinant PfPK7, Kinase-Glo ATP depletion luminescence.
The target in experiment [8] is Calcium-dependent protein kinase 4 (Plasmodium falciparum (isolate 3D7)) (UniProt Q8IBS5). Briefly: PfCDPK4 kinase inhibitors, biochemical, TCAMS library (AID 1159588; cut-off not given, nearly all actives have IC50 up to about 0.91 µM). Conditions: recombinant PfCDPK4, Kinase-Glo ATP depletion luminescence.
Calcium-dependent protein kinase 4 (Plasmodium falciparum (isolate 3D7)), sequence (Q8IBS5 whole entry, looked up): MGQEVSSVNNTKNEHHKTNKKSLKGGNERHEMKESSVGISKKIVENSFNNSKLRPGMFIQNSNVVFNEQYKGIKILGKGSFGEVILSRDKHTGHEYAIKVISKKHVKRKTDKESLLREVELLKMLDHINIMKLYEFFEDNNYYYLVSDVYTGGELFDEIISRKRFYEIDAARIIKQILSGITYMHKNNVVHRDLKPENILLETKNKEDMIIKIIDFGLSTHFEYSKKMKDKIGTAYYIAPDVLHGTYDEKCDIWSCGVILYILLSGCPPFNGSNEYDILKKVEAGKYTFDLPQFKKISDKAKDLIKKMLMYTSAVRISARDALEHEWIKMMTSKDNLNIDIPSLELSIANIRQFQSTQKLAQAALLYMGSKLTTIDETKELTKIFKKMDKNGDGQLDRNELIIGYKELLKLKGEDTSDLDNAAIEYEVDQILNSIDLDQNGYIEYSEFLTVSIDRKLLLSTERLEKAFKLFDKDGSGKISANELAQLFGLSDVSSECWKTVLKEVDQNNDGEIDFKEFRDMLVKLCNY

Protein kinase 7 (PK7), Plasmodium falciparum 3D7 (PF3D7_0213400), sequence (Q7YTF7 1-343): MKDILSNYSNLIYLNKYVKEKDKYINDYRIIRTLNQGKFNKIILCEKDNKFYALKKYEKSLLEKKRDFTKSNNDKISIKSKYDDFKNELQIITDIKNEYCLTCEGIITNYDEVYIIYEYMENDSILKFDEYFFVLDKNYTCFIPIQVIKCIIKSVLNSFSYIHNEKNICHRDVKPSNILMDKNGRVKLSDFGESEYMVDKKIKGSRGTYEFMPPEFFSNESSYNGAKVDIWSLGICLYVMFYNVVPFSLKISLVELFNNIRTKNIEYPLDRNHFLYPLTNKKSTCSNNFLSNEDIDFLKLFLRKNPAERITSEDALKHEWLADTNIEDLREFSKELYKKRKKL
Calcium-dependent protein kinase 1 (Plasmodium falciparum (isolate 3D7)), sequence (P62344 whole entry, looked up): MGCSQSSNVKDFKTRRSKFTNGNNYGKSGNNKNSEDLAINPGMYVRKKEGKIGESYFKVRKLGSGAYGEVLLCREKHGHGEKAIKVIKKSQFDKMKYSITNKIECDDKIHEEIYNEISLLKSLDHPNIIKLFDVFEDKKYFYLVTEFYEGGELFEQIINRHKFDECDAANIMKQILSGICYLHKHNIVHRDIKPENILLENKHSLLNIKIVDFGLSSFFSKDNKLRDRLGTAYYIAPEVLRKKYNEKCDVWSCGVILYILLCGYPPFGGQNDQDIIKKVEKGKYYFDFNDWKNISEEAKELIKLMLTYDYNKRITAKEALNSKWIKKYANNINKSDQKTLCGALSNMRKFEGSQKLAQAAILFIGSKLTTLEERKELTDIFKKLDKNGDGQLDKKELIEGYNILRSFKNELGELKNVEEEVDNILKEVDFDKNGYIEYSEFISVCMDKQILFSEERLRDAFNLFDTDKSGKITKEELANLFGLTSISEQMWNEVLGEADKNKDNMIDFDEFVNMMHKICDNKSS
Plasmodium falciparum protein kinase 6 (PK6, PF3D7_1337100), sequence (Q8IDW1 1-305): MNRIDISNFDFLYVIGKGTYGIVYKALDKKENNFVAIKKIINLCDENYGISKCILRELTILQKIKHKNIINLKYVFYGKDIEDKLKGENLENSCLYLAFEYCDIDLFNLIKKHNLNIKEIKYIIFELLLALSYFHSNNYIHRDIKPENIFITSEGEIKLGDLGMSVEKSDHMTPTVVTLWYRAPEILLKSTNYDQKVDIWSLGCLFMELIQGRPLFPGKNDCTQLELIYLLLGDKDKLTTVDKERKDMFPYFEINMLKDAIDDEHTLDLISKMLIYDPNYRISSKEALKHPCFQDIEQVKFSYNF
L-lactate dehydrogenase (Plasmodium falciparum (isolate CDC / Honduras)), sequence (Q27743 whole entry, looked up): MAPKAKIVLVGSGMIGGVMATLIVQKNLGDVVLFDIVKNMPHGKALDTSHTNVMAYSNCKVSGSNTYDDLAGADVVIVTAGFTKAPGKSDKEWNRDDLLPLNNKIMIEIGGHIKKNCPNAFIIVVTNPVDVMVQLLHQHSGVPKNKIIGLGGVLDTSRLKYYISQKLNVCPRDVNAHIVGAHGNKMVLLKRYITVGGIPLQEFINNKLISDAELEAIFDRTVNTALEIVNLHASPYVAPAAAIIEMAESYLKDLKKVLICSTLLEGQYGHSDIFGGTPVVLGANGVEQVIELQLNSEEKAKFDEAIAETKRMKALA

For the compound `CCOc1ccc(C(=O)Nc2cc(Br)c3c(c2)CNCC3)cc1C(F)(F)F`, the growth inhibition in experiment [1] was 22%; in experiment [4], 98% (active). Further, the inhibition was 15% in experiment [2] and 6% in experiment [3]. The result in experiment [5], in experiment [6], in experiment [7] and in experiment [8] was inactive.

`CCN(CC)CCN(Cc1ccc(-c2ccc(C(F)(F)F)cc2)cc1)C(=O)Cn1c(CCc2ccc(F)c(F)c2F)nc(=O)c2ccc(F)cc21`: the results for the growth inhibition in experiment [1] and in experiment [4] were 46% and 98% (active), respectively. Further, the inhibition in experiment [2] was 19%; in experiment [3], -1%. Besides, the result in experiment [5], in experiment [6], in experiment [7] and in experiment [8] was inactive.

For `Cc1cnc(NCC2CCCCC2)nc1NCC(=O)Nc1ccccc1`, the results for the growth inhibition in experiment [1] and in experiment [4] were 51% (active) and 90% (active), respectively. In addition, the inhibition in experiment [2] was 21%; in experiment [3] it was 0%. The result in experiment [5], in experiment [6], in experiment [7] and in experiment [8] was inactive.

In the case of `CCOC(=O)NCC(=O)Nc1cccc(-c2cccc(-c3nc4ccc(C(F)(F)F)cc4[nH]3)c2)c1`, the growth inhibition in experiment [1] was 34%; in experiment [4], 91% (active). The inhibition in experiment [2] was 59% (active); in experiment [3] it was -2%. In addition, the result in experiment [5], in experiment [6], in experiment [7] and in experiment [8] was inactive.

For `N#Cc1cc(C(=O)Nc2ccccc2)c(N)nc1SCC(=O)NC(c1ccccc1)c1cccs1` (centres undefined), the growth inhibition is 100% (active) in experiment [1] and 98% (active) in experiment [4]. Further, the inhibition in experiment [2] is 34%; in experiment [3], -1%. The outcome in experiment [5], in experiment [6], in experiment [7] and in experiment [8] was inactive.

For the compound `COc1ccc(CNCc2ccc(-c3ccc(-c4nc5ccc(C(F)(F)F)cc5[nH]4)s3)cc2)cc1`, the growth inhibition in experiment [1] is 98% (active); in experiment [4], 100% (active). Further, the inhibition is 38% in experiment [2] and -1% in experiment [3]. In addition, the result in experiment [5], in experiment [6], in experiment [7] and in experiment [8] was inactive.

In the case of `CC(C)CCNCC(O)Cn1c2ccc(Cl)cc2c2cc(Cl)ccc21` (centres undefined), the growth inhibition in experiment [1] and in experiment [4] was 99% (active) each time. The values for the inhibition in experiment [2] and in experiment [3] were 36% and 3%, respectively. In addition, the result in experiment [5], in experiment [6], in experiment [7] and in experiment [8] was inactive.

Regarding `Nc1ncc(-c2ccc3nccc(-c4ccncc4)c3c2)cc1S(=O)(=O)N1CCCCC1`, the growth inhibition in experiment [1] and in experiment [4] was 100% (active) each time. The inhibition in experiment [2] was 25%; in experiment [3], 3%. Further, the outcome in experiment [5], in experiment [6], in experiment [7] and in experiment [8] was inactive.

With `NC(=O)c1c(Cl)nc2ccccc2c1Cl`, the growth inhibition in experiment [1] was -2%; in experiment [4], 91% (active). For the same compound, the inhibition in experiment [2] is 2%; in experiment [3], -2%. Moreover, the outcome in experiment [5], in experiment [6], in experiment [7] and in experiment [8] was inactive.

For the compound `CC(=O)N1c2ccccc2C(C)=CC1(C)C`, the figures for the growth inhibition in experiment [1] and in experiment [4] were 11% and 97% (active), respectively. The inhibition is 3% in experiment [2] and 1% in experiment [3]. In addition, the result in experiment [5], in experiment [6], in experiment [7] and in experiment [8] was inactive.

Consider `CN(C)c1c(CNCCCCCCNCc2ccc3ccccc3c2N(C)C)ccc2ccccc12`, for which the growth inhibition in experiment [1] is 51% (active); in experiment [4] it was 100% (active). The inhibition in experiment [2] was 100% (active); in experiment [3] it was -2%. Besides, the outcome in experiment [5], in experiment [6], in experiment [7] and in experiment [8] was inactive.

As to `Cc1cccc2[nH]c(-c3ccc(-c4cccc(CN5CCN(CCN6CCOCC6)CC5)c4)s3)nc12`, the growth inhibition was 83% (active) in experiment [1] and 101% (active) in experiment [4]. In addition, the inhibition in experiment [2] is 33%; in experiment [3], -2%. Besides, the result in experiment [5], in experiment [6], in experiment [7] and in experiment [8] was inactive.

In the case of `CC(C)(CNC(=O)[C@@H]1CCCN(CCOc2ccc(F)c(F)c2)C1)c1nc(-c2ccc(Cl)c(O)c2)c(-c2ccncc2)[nH]1`, the growth inhibition in experiment [1] is 77% (active); in experiment [4], 101% (active). The inhibition in experiment [2] was 72% (active); in experiment [3] it was -1%. Moreover, the result in experiment [5], in experiment [6], in experiment [7] and in experiment [8] was inactive.

Turning to `Cc1cc(N[C@@H](Cc2ccccc2)C(=O)Nc2ccccc2)nc(NCC2CCCCC2)n1`, the growth inhibition in experiment [1] is 55% (active); in experiment [4] it was 98% (active). In addition, the inhibition in experiment [2] is 12%; in experiment [3] it was 1%. For the same compound, the outcome in experiment [5], in experiment [6], in experiment [7] and in experiment [8] was inactive.

For `Cc1c(C(=O)Nc2cc(Sc3ccc(F)cc3)cc([N+](=O)[O-])c2)sc2ncn(Cc3cccc(F)c3)c(=O)c12`, the values for the growth inhibition in experiment [1] and in experiment [4] were 53% (active) and 100% (active), respectively. Also, the values for the inhibition in experiment [2] and in experiment [3] were -1% and 5%, respectively. Also, the outcome in experiment [5], in experiment [6], in experiment [7] and in experiment [8] was inactive.

For `O=C(/C=C/c1ccc(Cl)c(Cl)c1)NCCCCCCN1CCN(C(=O)Nc2ccc(OC(F)F)cc2)CC1`, the growth inhibition in experiment [1] is 15%; in experiment [4], 91% (active). Besides, the figures for the inhibition in experiment [2] and in experiment [3] were 44% and -4%, respectively. Besides, the result in experiment [5], in experiment [6], in experiment [7] and in experiment [8] was inactive.

With `Fc1ccc2nc(-c3cccc(-c4ccc(CN5CCN(CCN6CCOCC6)CC5)cc4)c3)[nH]c2c1`, the growth inhibition in experiment [1] was 100% (active); in experiment [4], 101% (active). For the same compound, the values for the inhibition in experiment [2] and in experiment [3] were 30% and -3%, respectively. The result in experiment [5], in experiment [6], in experiment [7] and in experiment [8] was inactive.

`CC(C)(C)c1ccc2nc(-c3ccc(C(=O)NCc4cccc(C(F)(F)F)c4)cc3)[nH]c2c1`: the growth inhibition was 26% in experiment [1] and 98% (active) in experiment [4]. Besides, the inhibition is 9% in experiment [2] and -1% in experiment [3]. For the same compound, the outcome in experiment [5], in experiment [6], in experiment [7] and in experiment [8] was inactive.
